Test results published in ChEMBL document CHEMBL1961873, “Compounds: GSK PKIS; Assays: Nanosyn kinase panel” (2012).
Where “and” joins values, the source holds several entries; their conditions need not be identical. Identical values can stand only once.

Columns and labels:
[1] = target: Tyrosine-protein kinase Fyn (Homo sapiens) (UniProt P06241); settings: at 1 µM
[2] = target: Tyrosine-protein kinase HCK (Homo sapiens) (UniProt P08631); settings: at 0.1 µM
[3] = target: Tyrosine-protein kinase HCK (Homo sapiens) (UniProt P08631); settings: at 1 µM
[4] = target: Insulin-like growth factor 1 receptor (Homo sapiens) (UniProt P08069); settings: at 0.1 µM
[5] = target: Insulin-like growth factor 1 receptor (Homo sapiens) (UniProt P08069); settings: at 1 µM
[6] = target: Insulin receptor (Homo sapiens) (UniProt P06213); settings: at 0.1 µM
[7] = target: Insulin receptor (Homo sapiens) (UniProt P06213); settings: at 1 µM
[8] = target: Insulin receptor-related protein (Homo sapiens) (UniProt P14616); settings: at 0.1 µM
[9] = target: Insulin receptor-related protein (Homo sapiens) (UniProt P14616); settings: at 1 µM
[10] = target: T1, Tyrosine-protein kinase ITK/TSK (Homo sapiens) (UniProt Q08881); settings: at 0.1 µM
T1 sequence (whole entry): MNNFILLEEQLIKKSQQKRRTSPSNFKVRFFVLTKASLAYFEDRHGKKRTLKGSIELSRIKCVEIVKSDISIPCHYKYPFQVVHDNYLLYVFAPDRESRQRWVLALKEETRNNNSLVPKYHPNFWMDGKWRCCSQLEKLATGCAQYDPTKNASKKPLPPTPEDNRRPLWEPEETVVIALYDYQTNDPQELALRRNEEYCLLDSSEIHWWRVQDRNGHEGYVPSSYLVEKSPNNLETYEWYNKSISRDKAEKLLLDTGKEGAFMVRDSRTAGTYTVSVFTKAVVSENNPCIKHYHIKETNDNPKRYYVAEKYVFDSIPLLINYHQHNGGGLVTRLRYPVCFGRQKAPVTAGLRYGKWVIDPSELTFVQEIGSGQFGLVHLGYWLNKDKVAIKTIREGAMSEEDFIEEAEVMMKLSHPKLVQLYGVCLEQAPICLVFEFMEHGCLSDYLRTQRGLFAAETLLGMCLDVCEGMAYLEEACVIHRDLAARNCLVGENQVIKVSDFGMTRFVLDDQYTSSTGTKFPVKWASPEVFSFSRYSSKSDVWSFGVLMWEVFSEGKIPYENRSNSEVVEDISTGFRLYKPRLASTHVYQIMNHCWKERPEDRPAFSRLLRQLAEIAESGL

[11] = target: T1, Tyrosine-protein kinase ITK/TSK (Homo sapiens); settings: at 1 µM
[12] = target: Tyrosine-protein kinase JAK1 (Homo sapiens) (UniProt P23458); settings: at 0.1 µM
[13] = target: Tyrosine-protein kinase JAK1 (Homo sapiens) (UniProt P23458); settings: at 1 µM
[14] = target: Tyrosine-protein kinase JAK2 (Homo sapiens) (UniProt O60674); settings: at 0.1 µM
[15] = target: Tyrosine-protein kinase JAK2 (Homo sapiens) (UniProt O60674); settings: at 1 µM
[16] = target: T2, Tyrosine-protein kinase JAK3 (Homo sapiens) (UniProt P52333); settings: at 0.1 µM
T2 sequence (whole entry): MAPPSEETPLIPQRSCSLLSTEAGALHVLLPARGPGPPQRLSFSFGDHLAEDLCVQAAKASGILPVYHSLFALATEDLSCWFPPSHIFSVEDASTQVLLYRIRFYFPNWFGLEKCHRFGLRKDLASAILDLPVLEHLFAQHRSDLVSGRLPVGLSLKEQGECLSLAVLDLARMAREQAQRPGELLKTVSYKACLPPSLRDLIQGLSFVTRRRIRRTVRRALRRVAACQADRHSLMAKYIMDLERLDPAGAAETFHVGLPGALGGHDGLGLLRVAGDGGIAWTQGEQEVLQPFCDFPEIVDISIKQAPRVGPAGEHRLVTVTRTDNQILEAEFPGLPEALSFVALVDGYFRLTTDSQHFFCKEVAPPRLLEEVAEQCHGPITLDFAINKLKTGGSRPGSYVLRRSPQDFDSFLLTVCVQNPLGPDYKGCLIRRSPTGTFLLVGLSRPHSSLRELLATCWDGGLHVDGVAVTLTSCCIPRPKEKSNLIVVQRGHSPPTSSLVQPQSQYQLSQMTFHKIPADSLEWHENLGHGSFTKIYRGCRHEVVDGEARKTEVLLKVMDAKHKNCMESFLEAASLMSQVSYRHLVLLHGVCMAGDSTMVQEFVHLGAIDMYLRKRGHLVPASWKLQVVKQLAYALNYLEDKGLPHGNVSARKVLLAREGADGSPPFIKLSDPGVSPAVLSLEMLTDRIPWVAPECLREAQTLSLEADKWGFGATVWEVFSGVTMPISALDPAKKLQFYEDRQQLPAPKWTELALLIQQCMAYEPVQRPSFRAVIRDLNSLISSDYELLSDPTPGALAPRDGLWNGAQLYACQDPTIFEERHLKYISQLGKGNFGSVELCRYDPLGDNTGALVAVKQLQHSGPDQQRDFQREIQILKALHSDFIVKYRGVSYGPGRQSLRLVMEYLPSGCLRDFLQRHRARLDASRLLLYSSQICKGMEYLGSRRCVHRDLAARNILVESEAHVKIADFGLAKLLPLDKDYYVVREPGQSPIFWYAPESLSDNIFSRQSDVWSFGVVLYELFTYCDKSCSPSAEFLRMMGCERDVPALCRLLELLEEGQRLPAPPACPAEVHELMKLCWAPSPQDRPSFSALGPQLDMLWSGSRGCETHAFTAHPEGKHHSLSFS

[17] = target: T2, Tyrosine-protein kinase JAK3 (Homo sapiens); settings: at 1 µM
[18] = target: Vascular endothelial growth factor receptor 2 (Homo sapiens) (UniProt P35968); settings: at 0.1 µM
[19] = target: Vascular endothelial growth factor receptor 2 (Homo sapiens) (UniProt P35968); settings: at 1 µM
[20] = target: Mast/stem cell growth factor receptor Kit (Homo sapiens) (UniProt P10721); settings: at 0.1 µM;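 also: values are mean inhibition of KIT, from the GSK PKIS dataset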

Chain of Tyrosine-protein kinase HCK (Homo sapiens) (P08631 2-526 limits assumed): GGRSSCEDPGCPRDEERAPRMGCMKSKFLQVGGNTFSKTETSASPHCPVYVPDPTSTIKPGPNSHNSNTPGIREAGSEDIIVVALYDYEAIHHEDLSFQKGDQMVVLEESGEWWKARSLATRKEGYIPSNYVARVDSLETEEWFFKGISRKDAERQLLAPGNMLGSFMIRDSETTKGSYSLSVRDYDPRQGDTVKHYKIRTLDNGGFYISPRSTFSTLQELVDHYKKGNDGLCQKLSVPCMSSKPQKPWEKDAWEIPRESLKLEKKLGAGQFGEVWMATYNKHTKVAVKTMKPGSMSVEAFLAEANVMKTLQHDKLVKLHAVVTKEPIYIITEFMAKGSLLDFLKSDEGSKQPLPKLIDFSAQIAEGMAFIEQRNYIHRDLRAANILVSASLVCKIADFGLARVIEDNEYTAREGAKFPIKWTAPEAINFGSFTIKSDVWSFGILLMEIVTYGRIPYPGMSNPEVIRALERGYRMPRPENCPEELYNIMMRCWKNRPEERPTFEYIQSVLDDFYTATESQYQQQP
Chain of Insulin-like growth factor 1 receptor (Homo sapiens) (P08069 31-736 limits assumed): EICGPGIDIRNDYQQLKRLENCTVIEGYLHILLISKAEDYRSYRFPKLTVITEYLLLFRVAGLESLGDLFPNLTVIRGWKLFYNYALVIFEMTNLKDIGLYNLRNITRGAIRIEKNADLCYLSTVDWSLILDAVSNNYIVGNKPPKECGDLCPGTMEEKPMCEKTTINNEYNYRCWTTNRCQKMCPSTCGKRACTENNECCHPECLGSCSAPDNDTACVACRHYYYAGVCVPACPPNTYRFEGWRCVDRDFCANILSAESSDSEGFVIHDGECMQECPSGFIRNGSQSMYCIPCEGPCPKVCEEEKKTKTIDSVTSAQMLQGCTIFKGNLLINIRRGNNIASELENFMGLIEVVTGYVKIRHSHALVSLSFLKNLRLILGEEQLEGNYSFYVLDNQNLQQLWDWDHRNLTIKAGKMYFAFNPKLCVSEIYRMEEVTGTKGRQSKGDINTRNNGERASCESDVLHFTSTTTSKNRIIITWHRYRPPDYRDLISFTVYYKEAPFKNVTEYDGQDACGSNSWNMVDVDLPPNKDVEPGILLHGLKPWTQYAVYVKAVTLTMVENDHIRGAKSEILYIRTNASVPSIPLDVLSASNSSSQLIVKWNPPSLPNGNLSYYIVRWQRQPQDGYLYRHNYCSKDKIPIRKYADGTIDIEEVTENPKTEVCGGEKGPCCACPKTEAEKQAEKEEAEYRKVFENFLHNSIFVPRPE
Chain of Insulin-like growth factor 1 receptor (Homo sapiens) (P08069 741-1367 limits assumed): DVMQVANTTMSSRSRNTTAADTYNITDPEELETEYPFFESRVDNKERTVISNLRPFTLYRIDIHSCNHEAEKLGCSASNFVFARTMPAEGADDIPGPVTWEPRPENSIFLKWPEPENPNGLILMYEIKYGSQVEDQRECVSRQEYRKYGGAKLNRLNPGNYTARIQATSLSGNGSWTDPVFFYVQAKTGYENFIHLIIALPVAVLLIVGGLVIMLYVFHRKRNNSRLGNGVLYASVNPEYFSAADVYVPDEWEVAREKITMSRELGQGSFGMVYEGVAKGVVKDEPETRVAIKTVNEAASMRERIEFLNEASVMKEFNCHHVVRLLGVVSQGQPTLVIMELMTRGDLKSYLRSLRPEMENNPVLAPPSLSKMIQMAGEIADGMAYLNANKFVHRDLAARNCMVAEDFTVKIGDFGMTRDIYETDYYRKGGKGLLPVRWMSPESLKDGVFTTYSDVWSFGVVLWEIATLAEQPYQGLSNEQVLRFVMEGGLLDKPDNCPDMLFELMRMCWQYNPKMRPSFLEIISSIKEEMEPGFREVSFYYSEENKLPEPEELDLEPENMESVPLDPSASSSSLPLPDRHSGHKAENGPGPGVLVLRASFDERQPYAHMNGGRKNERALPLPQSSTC
Chain of Tyrosine-protein kinase JAK1 (Homo sapiens) (P23458 whole entry): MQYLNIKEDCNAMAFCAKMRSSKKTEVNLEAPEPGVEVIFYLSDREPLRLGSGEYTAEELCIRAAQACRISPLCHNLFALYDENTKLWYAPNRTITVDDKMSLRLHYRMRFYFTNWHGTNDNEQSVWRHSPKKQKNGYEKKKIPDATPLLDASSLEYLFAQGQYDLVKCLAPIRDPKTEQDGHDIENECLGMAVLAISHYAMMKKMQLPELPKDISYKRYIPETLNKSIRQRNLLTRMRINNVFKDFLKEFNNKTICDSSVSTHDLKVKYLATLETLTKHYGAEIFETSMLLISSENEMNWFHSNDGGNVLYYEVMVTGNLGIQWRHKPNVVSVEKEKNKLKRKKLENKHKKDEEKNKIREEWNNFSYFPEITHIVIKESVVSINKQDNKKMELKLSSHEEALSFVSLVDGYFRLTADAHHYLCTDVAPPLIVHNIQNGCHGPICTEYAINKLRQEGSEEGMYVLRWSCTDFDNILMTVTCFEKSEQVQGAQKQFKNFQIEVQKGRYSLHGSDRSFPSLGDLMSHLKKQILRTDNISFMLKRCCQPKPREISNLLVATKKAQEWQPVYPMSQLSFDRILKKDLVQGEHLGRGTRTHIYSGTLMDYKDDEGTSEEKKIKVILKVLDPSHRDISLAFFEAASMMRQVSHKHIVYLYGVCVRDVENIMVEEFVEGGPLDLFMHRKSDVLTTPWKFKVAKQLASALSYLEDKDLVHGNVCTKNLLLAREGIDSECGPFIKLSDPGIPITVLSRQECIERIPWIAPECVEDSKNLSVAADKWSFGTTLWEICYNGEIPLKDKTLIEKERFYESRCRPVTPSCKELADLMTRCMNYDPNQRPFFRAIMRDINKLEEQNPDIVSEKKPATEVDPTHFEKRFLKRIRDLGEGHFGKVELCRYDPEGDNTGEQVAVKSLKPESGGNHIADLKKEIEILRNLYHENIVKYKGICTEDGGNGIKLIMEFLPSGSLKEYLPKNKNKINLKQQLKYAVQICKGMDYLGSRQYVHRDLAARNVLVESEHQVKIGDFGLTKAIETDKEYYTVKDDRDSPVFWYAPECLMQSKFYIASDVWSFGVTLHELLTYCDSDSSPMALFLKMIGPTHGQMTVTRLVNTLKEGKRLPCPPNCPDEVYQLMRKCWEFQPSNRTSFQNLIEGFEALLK
Chain of Insulin receptor-related protein (Homo sapiens) (P14616 27-742 limits assumed): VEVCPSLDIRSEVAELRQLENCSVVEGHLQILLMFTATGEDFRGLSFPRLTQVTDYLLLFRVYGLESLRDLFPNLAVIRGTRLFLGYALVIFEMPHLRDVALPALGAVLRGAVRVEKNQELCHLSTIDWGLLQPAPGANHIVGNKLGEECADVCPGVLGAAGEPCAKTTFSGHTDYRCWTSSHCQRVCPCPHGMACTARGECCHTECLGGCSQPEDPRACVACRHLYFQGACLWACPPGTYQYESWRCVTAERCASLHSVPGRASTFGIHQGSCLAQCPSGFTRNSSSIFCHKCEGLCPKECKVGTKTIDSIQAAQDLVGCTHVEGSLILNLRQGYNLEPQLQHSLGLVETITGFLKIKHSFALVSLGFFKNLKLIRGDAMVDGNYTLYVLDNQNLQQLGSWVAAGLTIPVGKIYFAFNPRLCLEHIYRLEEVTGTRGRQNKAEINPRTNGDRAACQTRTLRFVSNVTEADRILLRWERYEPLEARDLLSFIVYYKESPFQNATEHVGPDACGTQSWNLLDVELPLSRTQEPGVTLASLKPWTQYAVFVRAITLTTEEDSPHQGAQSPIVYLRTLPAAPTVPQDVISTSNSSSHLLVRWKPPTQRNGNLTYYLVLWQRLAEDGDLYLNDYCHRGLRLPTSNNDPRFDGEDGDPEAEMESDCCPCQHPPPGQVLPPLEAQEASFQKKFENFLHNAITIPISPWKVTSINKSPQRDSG
Chain of Insulin receptor-related protein (Homo sapiens) (P14616 747-1297 limits assumed): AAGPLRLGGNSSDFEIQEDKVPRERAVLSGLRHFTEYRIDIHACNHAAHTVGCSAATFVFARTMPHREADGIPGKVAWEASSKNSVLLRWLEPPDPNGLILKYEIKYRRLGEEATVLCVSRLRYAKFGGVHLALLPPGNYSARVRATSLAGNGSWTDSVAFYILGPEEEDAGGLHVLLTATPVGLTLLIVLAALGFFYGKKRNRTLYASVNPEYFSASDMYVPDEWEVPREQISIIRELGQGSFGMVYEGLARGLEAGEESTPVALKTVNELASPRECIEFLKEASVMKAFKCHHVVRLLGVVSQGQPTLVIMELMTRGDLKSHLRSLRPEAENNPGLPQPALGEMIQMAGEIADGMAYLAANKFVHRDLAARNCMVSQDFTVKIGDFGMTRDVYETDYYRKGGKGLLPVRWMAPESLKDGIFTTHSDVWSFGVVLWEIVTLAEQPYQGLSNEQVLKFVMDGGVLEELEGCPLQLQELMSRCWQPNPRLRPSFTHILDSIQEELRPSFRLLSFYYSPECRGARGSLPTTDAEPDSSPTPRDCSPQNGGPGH
Chain of Tyrosine-protein kinase Fyn (Homo sapiens) (P06241 2-537 limits assumed): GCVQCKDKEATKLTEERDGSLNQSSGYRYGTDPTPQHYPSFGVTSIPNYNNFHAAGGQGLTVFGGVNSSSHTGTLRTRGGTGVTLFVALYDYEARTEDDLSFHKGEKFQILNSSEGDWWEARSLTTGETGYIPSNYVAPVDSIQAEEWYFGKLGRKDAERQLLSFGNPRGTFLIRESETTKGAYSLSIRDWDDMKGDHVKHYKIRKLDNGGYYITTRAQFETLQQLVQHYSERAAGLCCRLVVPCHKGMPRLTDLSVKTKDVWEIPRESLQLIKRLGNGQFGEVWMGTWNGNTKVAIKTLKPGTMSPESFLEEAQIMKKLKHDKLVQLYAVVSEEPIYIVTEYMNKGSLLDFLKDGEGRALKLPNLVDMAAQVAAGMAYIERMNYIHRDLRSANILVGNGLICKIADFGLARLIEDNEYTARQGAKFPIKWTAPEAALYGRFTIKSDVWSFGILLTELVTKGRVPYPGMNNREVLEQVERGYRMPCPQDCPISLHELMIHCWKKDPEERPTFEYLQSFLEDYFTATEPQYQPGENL

Compound | inhibition [1] | inhibition [2] | inhibition [3] | inhibition [4] | inhibition [5] | inhibition [6] | inhibition [7] | inhibition [8] | inhibition [9] | inhibition [10] | inhibition [11] | inhibition [12] | inhibition [13] | inhibition [14] | inhibition [15] | inhibition [16] | inhibition [17] | inhibition [18] | inhibition [19] | inhibition [20]
Nc1nonc1-c1nc2cnccc2n1C1CC1 | 1.39% and -1.43% | 5.06% and 2.65% | 10.4% and 4.62% | 2.14% and -5.78% | 3.37% and -3.55% | -0.15% and 4.69% | 2.19% and 6.69% | 2.59% and 0.39% | 3.14% and 0.7% | 1.56% and -2.28% | 1.67% and -2.42% | 0.26% and 0.62% | -0.07% and 3.24% | 0.87% and 1.12% | 3.76% and 0.55% | 4.13% and -4.12% | 4.66% and -3.11% | 14.3% and 13.8% | 54.2% and 52% | 4.06% and 2.58%
COc1ccc(Nc2ncc(-c3ccccc3)o2)cc1OC | 26.1% | 5.41% | 30.2% | 0.16% | 2.03% | 1.73% | 1.42% | -0.23% | -0.92% | 1.19% | 3.7% | 0.7% | 7.81% | 1.09% | 3.43% | 0.88% | 10.7% | 10.6% | 44.2% | 79.1%
Fc1ccc(Nc2nccc(-c3c(-c4ccc(C(F)(F)F)cc4)nn4ncccc34)n2)cc1F | 2.19% | 4.54% | 7.92% | 1.9% | 4.26% | 4.61% | 3.27% | 3.45% | 2.2% | 1.45% | 2.42% | 2.03% | 0.13% | 1.44% | 2.24% | -1.12% | 0.59% | 5.73% | 7.03% | 4.14%
CCOc1ccc2c(-c3ccnc(Nc4cc(OC)cc(C(F)(F)F)c4)n3)cnn2n1 | 13.1% | 3.74% | 4.95% | 8.6% | 7.42% | -0.85% | 1.65% | -0.39% | 0.03% | 0.24% | 1.63% | -2.13% | 6.23% | 1.22% | 5.38% | 0.66% | 9.24% | 4.19% | 19.1% | 7.32%
Nc1ncnc2occ(-c3ccc(NC(=O)Nc4cc(C(F)(F)F)ccc4F)cc3)c12 | 24.3% and 15.7% | 9.61% and 2.25% | 46.5% and 31.6% | 11.3% and 1.32% | 10.7% and 0.73% | 2.86% and 1.65% | 13.2% and 8.78% | 1.56% and -3.07% | 1.62% and -3% | 2.22% and -1.63% | 7.9% and 3.04% | -0.01% and -6.67% | 8.18% and -2.37% | 2.05% and -0.57% | 18.8% and 7.54% | -0.84% and 0.28% | 1.36% and 1% | 63.8% and 54% | 71.1% and 78.2% | 90.2% and 85.7%
N#Cc1ccc2c(-c3ccnc(NC4CC4)n3)c(-c3ccc(F)cc3)nn2c1 | 0.92% | 1.95% | 1.1% | 1.58% | -2.63% | 0.02% | -1.67% | -0.15% | 0.6% | 0.02% | 0.51% | 0.46% | 0.31% | -0.51% | -0.42% | -1.62% | -1.11% | 1.86% | 14.6% | 3.02%
CNC(=O)c1ncccc1Nc1nc(Nc2cc3c(cc2OC)CCCN3C(=O)CN(C)C)nc2[nH]ccc12 | 2.48% | 5.56% | 8.62% | 97% | 97.9% | 100% | 98.1% | 78.2% | 94.3% | 1.95% | 2.8% | 4.62% | -0.74% | 1.24% | 1.63% | 2.81% | 0.89% | 4.97% | 5.02% | 5.24%
O=C1Nc2ccccc2/C1=C1\CCc2cc(O)ccc21 | 7.65% | 6.34% | 14.6% | 4.61% | 12.5% | 7.96% | 23% | 3.81% | 2.83% | 3.68% | 14.6% | 3.42% | 12.7% | 1.74% | 3.79% | -0.09% | 13.3% | 10.5% | 37.8% | 66.3%
COc1ccc2ncn(-c3cc(O[C@H](C)c4ccccc4C(F)(F)F)c(C(N)=O)s3)c2c1 | 5% | 0.81% | 2.14% | -0.28% | -0.09% | 0.11% | 1.34% | -2.16% | -0.27% | 0.33% | 1.39% | -0.98% | 5.43% | 1.01% | -1.12% | 0.5% | 6.44% | 2.92% | 14.1% | -1.6%
CCN1CCC(C(=O)Nc2n[nH]c3nnc(-c4cccc(F)c4F)cc23)CC1 | 0.66% | 0.33% | 0.65% | -0.72% | -1.06% | -0.08% | 1.38% | -1.17% | -1.67% | 0.47% | 0.88% | 1.68% | -1.21% | -0.5% | -0.03% | 0.12% | 1.09% | 1.67% | 4.26% | 1.8%
Cc1cc(O)cc(C)c1/C=C/c1cncc(C(N)=O)c1 | 36.2% | 15.2% | 65.3% | 5.33% | 2.8% | 3.56% | 2.45% | 1.49% | 1.71% | 1.53% | 2.12% | -0.72% | 2.56% | 2.3% | 2.93% | -0.77% | 1.29% | 4.56% | 6.58% | 16.3%
Cc1ccc(-c2cc3c(NC(=O)C4CC4)ncnc3o2)cc1 | 5.49% | 7.39% | 21.8% | 5.44% | 5.98% | 5.37% | 5.18% | 5.59% | 2.34% | 1.76% | 2.63% | 2.29% | 1.7% | 2.06% | 2.55% | -0.9% | 2.42% | 6.12% | 13.4% | 8.72%
CCS(=O)(=O)c1ccc(OC)c(Nc2ncc(-c3cccc(F)c3)o2)c1 | 72.4% | 33% | 74.3% | 5.72% | 6.74% | 7.03% | 8.47% | 2.84% | 4.59% | 2.16% | 6.38% | 7.39% | 10.4% | 3.25% | 2.43% | -1.97% | 0.45% | 46.8% | 77% | 74.7%
